The record followed here is PubChem BioAssay (NCI).

Experiment [1] in a line: NCI Yeast Anticancer Drug Screen. Data for the rad50 strain (AID 155).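 Also: 0% = growth of vehicle-only cultures of the same strain.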 The note with it: S. cerevisiae rad50 strain growth inhibition; at 50.0 µM; stronger effect = higher value. Put shortly:
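Growth of the mutant yeast was measured after compound exposure and referenced to vehicle-treated cultures.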

Experiment [2] can be described thus: NCI Yeast Anticancer Drug Screen. Data for the mec2-1 strain (AID 157). The note with it: S. cerevisiae mec2-1 strain, at 50.0 µM, stronger effect = higher value. A digest of the protocol: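 Cells of the genetically defined mec2-1 yeast strain are incubated with test compound. Inhibition of growth is calculated against vehicle-treated controls.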
A short description of experiment [3]: NCI Yeast Anticancer Drug Screen. Data for the sgs1 mgt1 strain (AID 161).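 Also: 0% = growth of cultures given vehicle only.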 The note with it: S. cerevisiae sgs1 mgt1 strain, at 50.0 µM, stronger effect = higher value. Put shortly: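 Read-out: growth inhibition vs vehicle controls. Cells: mutant yeast strain deficient in DNA damage repair.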
A short description of experiment [4]: NCI Yeast Anticancer Drug Screen. Data for the cln2 rad14 strain (AID 165).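 Also: 0% = growth equal to vehicle treated cultures.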 The note with it: S. cerevisiae cln2 rad14 strain, at 50.0 µM, stronger effect = higher value. Put shortly: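 The screen exposed genetically defined yeast (cln2 rad14) to test compounds and scored growth inhibition relative to vehicle-treated controls.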
Experiment [5] is described as follows: NCI Yeast Anticancer Drug Screen. Data for the bub3 strain (AID 167). The note with it: S. cerevisiae bub3 mutant strain, at 50.0 µM, stronger effect = higher value. Put shortly: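 Whole-cell yeast assay. The mutant strain was incubated with compounds, and growth inhibition was determined by comparison with vehicle-treated cells.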
Experiment [6] in a line: NCI Yeast Anticancer Drug Screen. Data for the mlh1 rad18 strain (AID 175). The note with it: S. cerevisiae mlh1 rad18 strain growth inhibition; at 50.0 µM; stronger effect = higher value. Put shortly: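 Compound-treated yeast growth, normalised to vehicle controls. Strain bears defined DNA repair mutations.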

Compounds without any hit were thinned out: in the full panel of roughly 79,000, 15% have a hit. A number with no mark means an inactive call. The source made the active and inactive calls. Rule as the data show it: active = growth inhibition above about 70%; inactive = the rest.

Consider `CCC[N+]1=C/c2ccccc2OC(=O)/C=C\1[O-]`, for which the growth inhibition in experiment [1] was -36.9%; in experiment [2] it was -11.3%; in experiment [3], -14.1%; in experiment [4], -8.95%; in experiment [5], 5.8%; in experiment [6], -1.1%.
On to `CCCCCCCCCCCC(=O)OC(C)CO` (configuration not stated), for which the growth inhibition in experiment [1] is -3.9%; in experiment [2], -10.9%; in experiment [3], -3.7%; in experiment [4] it was -32.9%; in experiment [5], -1.45%; in experiment [6] it was 17.1%.
`COc1ccc2nccc(N)c2c1`: the growth inhibition was 31.9% in experiment [1]; -7.95% in experiment [2]; 15.1% in experiment [3]; 11.5% in experiment [4]; -8.05% in experiment [5]; 20.9% in experiment [6].
As for `Nc1nc2ncc(CCCNc3ccc(C(=O)NC(CCC(=O)O)C(=O)O)cc3)nc2c(=O)[nH]1` (configuration not stated), the growth inhibition in experiment [1] is 33%; in experiment [2], 15.4%; in experiment [3], 8.3%; in experiment [4], 10.2%; in experiment [5], 3.7%; in experiment [6], 22.1%.
In the case of `Nc1ccc(C(=O)CC(=O)c2cccc([N+](=O)[O-])c2)cc1`, the growth inhibition is 26.4% in experiment [1]; 20.4% in experiment [2]; 39.4% in experiment [3]; 21.5% in experiment [4]; 27.4% in experiment [5]; 2.1% in experiment [6].
As for `CCOC(=O)c1cnc(NCCCCCCNc2ncc(C(=O)OCC)c(=O)[nH]2)[nH]c1=O`, the growth inhibition in experiment [1] was 29.7%; in experiment [2], -1.5%; in experiment [3] it was -3.65%; in experiment [4], -6.8%; in experiment [5], -3.1%; in experiment [6], 21.7%.
On to `O=C(NNC(=O)OCc1ccccc1)OCc1ccccc1`, for which the growth inhibition in experiment [1] is 23.9%; in experiment [2], -2.75%; in experiment [3], 1.3%; in experiment [4], -34.2%; in experiment [5], 11.5%; in experiment [6], 18.1%.
Turning to `CCCOC(=O)NC(C)C(=O)NC(CCC(=O)NC(CCCC(N)C(=O)O)C(=O)NC(C)C(=O)O)C(=O)O` (configuration not stated), the growth inhibition was -20.8% in experiment [1]; -19.9% in experiment [2]; -37.6% in experiment [3]; -9.25% in experiment [4]; 21.6% in experiment [5]; -10.8% in experiment [6].
For `Cc1cc2nc(CC(C(F)(F)F)C(F)(F)F)oc2cc1C`, the growth inhibition in experiment [1] was -21%; in experiment [2] it was -13.4%; in experiment [3], -13.2%; in experiment [4], -4.85%; in experiment [5], -14.4%; in experiment [6] it was 34.9%.
With `CCC1CN1C(=O)c1cc(C(=O)N2CC2CC)cc(C(=O)N2CC2CC)c1` (configuration not stated), the growth inhibition in experiment [1] is 3.2%; in experiment [2] it was 15.7%; in experiment [3] it was 5.5%; in experiment [4] it was 24.3%; in experiment [5] it was -5.75%; in experiment [6] it was 20%.
On to `COC(=O)[C@H]1C=C[C@@H](C)n2c(=O)c3cc4ccccc4cc3c(=O)n21`, for which the growth inhibition was -21.2% in experiment [1]; -1.55% in experiment [2]; -18.9% in experiment [3]; -7.95% in experiment [4]; -24% in experiment [5]; -18.2% in experiment [6].
With `CC(=O)Oc1cccc2cc3cc(C)cc(OC(C)=O)c3c(OC(C)=O)c12`, the growth inhibition in experiment [1] is -7.15%; in experiment [2], 3.8%; in experiment [3], 2.95%; in experiment [4], -2.95%; in experiment [5], 6.5%; in experiment [6], 14.7%.
In the case of `O=[N+]([O-])c1ccc(/C=C(/c2ccc([N+](=O)[O-])o2)S(=O)(=O)C(Cl)(Cl)Cl)cc1`, the growth inhibition in experiment [1] was 96.7% (active); in experiment [2] it was 97.2% (active); in experiment [3], 98.3% (active); in experiment [4] it was 97.1% (active); in experiment [5], 90.1% (active); in experiment [6], 97.8% (active).
On to `Cc1cc(Br)cc(Cl)c1O`, for which the growth inhibition in experiment [1] was -22.1%; in experiment [2], -7.9%; in experiment [3], 6.55%; in experiment [4] it was -11.2%; in experiment [5] it was -30.2%; in experiment [6] it was -12.4%.
Turning to `COc1cccc(NC(=O)Nc2ccccc2Cl)c1`, the growth inhibition was -13.2% in experiment [1]; 8.1% in experiment [2]; -3.25% in experiment [3]; -19.2% in experiment [4]; -1.3% in experiment [5]; -32.6% in experiment [6].
In the case of `O=c1nc(/C=C/c2ccccc2Cl)cc2n1CCN2CCO`, the growth inhibition was -17.4% in experiment [1]; -10.7% in experiment [2]; -4.2% in experiment [3]; 4.1% in experiment [4]; -3.1% in experiment [5]; -10.2% in experiment [6].
With `NC(=O)C(=O)n1ncc(Cl)c(Cl)c1=O`, the growth inhibition in experiment [1] is 2.65%; in experiment [2], -3%; in experiment [3], 1.05%; in experiment [4] it was 6.55%; in experiment [5], 8.25%; in experiment [6], -4.1%.
As to `CCOc1ccc(Br)cc1/C=N\NC(=O)c1ccccc1N(C)C`, the growth inhibition was -8.8% in experiment [1]; -11.6% in experiment [2]; -16.8% in experiment [3]; -23.6% in experiment [4]; -2.25% in experiment [5]; -11.2% in experiment [6].
On to `CCOC(=O)c1c(C(=O)Nc2ccccc2)c(-c2ccccc2)n(NC(N)=O)c1C`, for which the growth inhibition was 5.25% in experiment [1]; 5.95% in experiment [2]; 0.5% in experiment [3]; -2.4% in experiment [4]; 0.85% in experiment [5]; 2.95% in experiment [6].
`C[N+](C)(N)CCS(N)(=O)=O`: the growth inhibition in experiment [1] is 0.15%; in experiment [2], -9.8%; in experiment [3], 5.6%; in experiment [4] it was -22.4%; in experiment [5] it was 26.7%; in experiment [6], 0.5%.
Regarding `NC(=O)c1ccc(Cl)cc1`, the growth inhibition in experiment [1] is 33%; in experiment [2], 14.2%; in experiment [3], 15.5%; in experiment [4] it was 14.4%; in experiment [5], -0.6%; in experiment [6], 2%.
Regarding `Nc1ccc([N+](=O)[O-])cc1C(=O)Oc1ccccn1`, the growth inhibition was 9.15% in experiment [1]; 5% in experiment [2]; 8.5% in experiment [3]; 10.8% in experiment [4]; -3.6% in experiment [5]; 19% in experiment [6].
